TbPYK inhibitor: qHTS of Trypanosoma Brucei Inhibitors; pyruvate kinase (Trypanosoma brucei), Q57TT1; TbPYK enzyme, Kinase-Glo Plus ATP luminescence, 45 min; Potency, µM (doses to about 76.8 µM), for the others: at the highest dose activity, negative = inhibition, hits mostly inhibitors; 0.12% of 410,000 active; AID 624173, 2012; note: nearly all actives have a fitted effect of over 50% in size
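ADP (130 uM final) triggers the TbPYK reaction after compound addition; incubation is 45 min at room temperature. Kinase-Glo Plus is then added and luminescence imaged. Normalized data are fitted to concentration-effect curves.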
LmPK inh: qHTS Assay for Inhibitors of Leishmania Mexicana Pyruvate Kinase (LmPK). Potency, µM (series often up to 57.5 µM), without a hit: top-dose activity change, negative = inhibition, most hits filed as inhibitors. purified LmPK, Kinase-Glo ATP luminescence, 1 h. 0.37% of 290,000 active. Q27686
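In 50 mM imidazole pH 7.2 with 7 mM MgCl2, LmPK (0.1 nM) turned over PEP (0.5 mM) and ADP (0.1 mM) for 1 h at room temperature. Luciferase read-out of ATP.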
AMA1 RON2 block: qHTS for Inhibitors of AMA1-RON; Towards Development of Antimalarial Drug Lead: Primary Screen; Plasmodium falciparum AMA1 (3D7) - RON2 peptide interaction; AlphaScreen AMA1-biotinylated RON2 peptide binding; Potency, µM (top dose mostly 58.2 µM), inactives show at the highest dose activity change, negative = inhibition, actives largely listed as inhibitors; 0.2% of 360,000 active; AID 720542, 2013;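 note: 0% = vehicle wells and -100% = peptide control; nearly all actives have a fitted effect of over 45% in size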
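AMA1 (3D7) with his tag at 25 nM final met compounds first, then biotinylated RON2 peptide at 25 nM; detection used donor plus acceptor beads, 10 µg/mL apiece, read by AlphaScreen after 30 min at room temperature.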
RE007 growth inh: qHTS Assay for Inhibitors of the HIV-1 protein Vpr; Potency, µM (series often up to 92.2 µM), for inactives: at the highest dose activity change, negative = less growth, hits mostly inhibitors; 0.21% of 360,000 active; S. pombe RE007 Vpr strain, BacTiter-Glo ATP luminescence, 24 h; active = well fitted falling curve with a large enough effect; inconclusive = small, poorly fitted or top-dose-only effect; inactive = no such curve, though single readings can be large or run the other way; note: nearly all actives have a fitted effect of over 50% in size
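Fission yeast RE007 carrying one integrated HIV-1 vpr copy, seeded at OD 0.01 in PMG+AL medium with 23 nL pinned compound. Grown 24 h at 30 degrees; viability read by BacTiter-Glo luminescence after 5 min.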
Sm TGR inh: qHTS Assay for the Inhibitors of Schistosoma Mansoni Peroxiredoxins; purified TGR, DTNB reduction, TNB absorbance 405 nm; AID 485364, 2010; Potency, µM (top dose mostly 114 µM), for inactives: at the highest dose activity change, negative = inhibition, usual class: inhibitors; 3% of 360,000 active; note: nearly all actives have a fitted effect of over 60% in size
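First, TGR (20 nM dispensed) and NADPH were mixed with compound. Second, a 15 min room-temperature incubation followed. Third, further NADPH and then DTNB were added to start the reaction. Finally, TNB absorbance was monitored kinetically.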
* hit, by the source's call; ? = inconclusive; . = no result shown. In the library only some 3.2% were active in any assay of this set; here they are far more common. Unless noted, calls come from the whole dose curve; as a rule, active = well fitted curve in the direction sought with a large enough effect; inconclusive = small, poorly fitted or top-dose-only effect, or another doubt; inactive = no such curve, though single readings can be large; an effect the other way counts as inactive or inconclusive. Unless noted, % is set by controls: 0 for no effect and ±100 for the full control effect; potency is the fitted concentration of half-maximal effect.

SMILES	TbPYK inhibitor	LmPK inh	AMA1 RON2 block	RE007 growth inh	Sm TGR inh
COCCNc1nc2cc(-c3ccc(F)cc3)sc2c(=O)n1C	-7.9%	.	4.1%	0.5%	.
CS(=O)(=O)c1cc([N+](=O)[O-])c(Sc2nc3ccccc3[nH]2)c([N+](=O)[O-])c1	?	42.7%	-5.0%	0.1%	1.41µM*
O=C(NC(=S)Nc1ccc(F)c(Cl)c1)C1CC1	5.0%	1.9%	-0.3%	-19.0%	15.8µM*
Cc1ccc(CCNc2nc3c(S(=O)(=O)c4ccccc4)nnn3c3ccsc23)cc1	3.1%	.	.	.	31.6µM*
Cc1ccc(C)c(NC(=S)N2CCN(c3ccccn3)CC2)c1	-3.7%	5.4%	-5.3%	-7.9%	-19.7%
